High-throughput results as filed in PubChem BioAssay.
KCNQ2 enhance: enhances the rat KCNQ2 potassium channel; O88943; CHO-K1 KCNQ2, FluxOR thallium flux fluorescence; hits give high values; B-score at 10 µM; 310,000 compounds, 0.54% hits;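 active = fluorescence ratio B-score at least 3 SD of library B-scores, with initial fluorescence B-score within 3 of them, cut at about 5.3 in these data; same plate scores as AID 2156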;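 note: B-score of peak minus minimum over baseline fluorescence ratio after K+ and Tl+ stimulus; positive B-score means potentiation of KCNQ2 with more thallium influx and brighter signal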
Target sequence (O88943 whole entry, looked up): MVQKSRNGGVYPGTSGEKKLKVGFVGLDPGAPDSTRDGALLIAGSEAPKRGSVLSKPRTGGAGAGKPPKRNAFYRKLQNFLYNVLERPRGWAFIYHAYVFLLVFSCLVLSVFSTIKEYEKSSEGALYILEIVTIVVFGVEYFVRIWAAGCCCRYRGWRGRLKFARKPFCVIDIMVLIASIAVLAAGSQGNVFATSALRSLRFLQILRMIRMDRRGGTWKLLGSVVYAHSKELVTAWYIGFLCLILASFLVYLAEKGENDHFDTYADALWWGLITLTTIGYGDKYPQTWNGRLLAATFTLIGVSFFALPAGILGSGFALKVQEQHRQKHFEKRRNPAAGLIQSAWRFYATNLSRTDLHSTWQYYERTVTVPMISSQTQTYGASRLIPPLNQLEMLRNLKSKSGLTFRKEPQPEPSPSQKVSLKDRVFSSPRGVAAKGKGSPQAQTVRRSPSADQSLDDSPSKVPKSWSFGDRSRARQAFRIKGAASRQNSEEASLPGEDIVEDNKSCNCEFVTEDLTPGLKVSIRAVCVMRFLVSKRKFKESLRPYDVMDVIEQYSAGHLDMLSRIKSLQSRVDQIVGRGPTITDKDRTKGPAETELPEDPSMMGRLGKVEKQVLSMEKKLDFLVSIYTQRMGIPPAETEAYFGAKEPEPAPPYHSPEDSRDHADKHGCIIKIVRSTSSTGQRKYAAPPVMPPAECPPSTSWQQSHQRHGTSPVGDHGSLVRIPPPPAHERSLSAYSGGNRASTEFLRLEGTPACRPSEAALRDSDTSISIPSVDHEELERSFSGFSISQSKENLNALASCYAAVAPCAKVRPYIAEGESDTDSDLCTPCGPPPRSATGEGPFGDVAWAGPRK
KCNQ2 block: inhibitors of rat KCNQ2 potassium channel | O88943 | CHO-K1 KCNQ2, FluxOR thallium flux, 20 min; hits give low values | B-score at 10 µM | 310,000 compounds, 1.1% hits | AID 2156;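 active = fluorescence ratio B-score at most minus 3 library SDs, with starting brightness B-score within 2 library SDs, cut at about -5.5 in these data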
KCNQ2 block conf: confirmation of rat KCNQ2 potassium channel inhibitors. shares compounds with KCNQ2 block. KCNQ2-expressing cells, thallium flux, inhibition; hits give low values. activity change, negative = inhibition, % at 10 µM. 1,000 compounds, 57% hits. AID 493025;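 note: 0% = vehicle wells and values are ratio percent relative to vehicle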
KCNQ1 spec: KCNQ2 inhibitor that also affects human KCNQ1 channel; shares compounds with KCNQ2 block; KCNQ1-expressing cells, FluxOR thallium flux fluorescence; hits give low values; activity change, negative = inhibition, % at 10 µM; 1,000 compounds, 15% hits; AID 493026;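 active = activity change at least 3 SD of negative controls below their mean in both duplicate wells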;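 note: CHO cells stably transfected with KCNQ1 and depolarized by potassium stimulus; peak minus minimum fluorescence over baseline after thallium addition; 0% = vehicle negative control and -100% = blank without thallium stimulus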
CHO parental ctr: activity in parental CHO cells lacking KCNQ2; shares compounds with KCNQ2 block; thallium flux counter-screen; hits give low values; activity change, % at 10 µM; 1,000 compounds, 14% hits; AID 493029;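 note: 0% = vehicle negative controls with stimulus buffer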
KCNQ2 inh confirm: blocks rat KCNQ2 current in automated patch clamp | shares compounds with KCNQ2 block | KCNQ2-expressing cells | calls only at 10 µM | 550 compounds, 49% hits | AID 588531
* = called active by the depositor; i = inactive; x = no result given; + = active, no number. Compounds with a hit are over-represented: about 1.6% of the library has one in this group of screens. Unless noted, the rule behind the calls is not given here.

SMILES	KCNQ2 enhance	KCNQ2 block	KCNQ2 block conf	KCNQ1 spec	CHO parental ctr	others
Cc1ccc(NC(=S)N(C)C(c2ccccc2)c2ccccc2)cc1C	-8.4	-8.4*	-25%*	i	i	KCNQ2 inh confirm=i
O=C(Cc1cccc2ccccc12)N/N=C/c1ccc(Sc2nc3ccccc3s2)o1	1.1	i	x	x	x
NCCc1nc(-c2ccccc2)cs1	1.3	i	x	x	x
O=c1cc(-c2ccccc2)c2c(O)cc(O)cc2o1	1.4	i	x	x	x
O=S(=O)(NCc1csc(-c2cccs2)n1)c1cccs1	x	i	x	x	x
COc1cc(-c2cc(C(=O)Nc3c(Cl)cc(Cl)cc3Cl)c3ccccc3n2)cc(OC)c1OC	-7.2	-7.2*	-25%*	i	i	KCNQ2 inh confirm=+
O=C(NCc1cccnc1)/C(=C\c1ccc(-c2ccc(Br)cc2)o1)S(=O)(=O)c1ccccc1	x	i	x	x	x
COc1ccc(C)cc1NC(=O)C(Sc1nnc2ccccn12)c1ccccc1 (configuration not stated)	x	i	x	x	x
COc1ccc(NC(=O)CN2C(=O)NC3(CC(C)CC(C)(C)C3)C2=O)cc1S(=O)(=O)N1CCCCC1 (configuration not stated)	-8.9	-8.9*	i	i	i
CSc1cccc(N2CC(C(=O)N(CC(C)C)c3c(N)n(Cc4ccccc4)c(=O)[nH]c3=O)CC2=O)c1 (configuration not stated)	x	i	x	x	x
NC(=O)/C(=C\c1cccnc1)NC(=O)c1ccccc1	x	i	x	x	x
CCC(C)Sc1cccc(-c2nc3ccc(Cl)cn3c2NCc2ccccc2)c1 (configuration not stated)	-7.3	-7.3*	-33%*	-38%*	-25%*	KCNQ2 inh confirm=+
O=c1c2ccccc2sc2ccc(C#CC3(O)CCCCC3)cc12	x	i	x	x	x
O=C(Nc1nnc(SCc2ccc(F)cc2)s1)c1cccnc1Cl	x	i	x	x	x
CCn1c(=O)c(C(=O)NCc2ccc(F)cc2)c(O)c2ccccc21	-6.7	-6.7*	i	i	i
Cc1ccccc1C(=O)NNC(=O)Nc1ccccc1	x	i	x	x	x
Cc1cc(C(=O)CSc2ccc(Cl)cc2)cc(C)c1OC(=S)N(C)C	-8.7	-8.7*	i	i	i
CC(Sc1nnc(-c2cccs2)n1Cc1ccccc1)C(=O)NCc1ccc2c(c1)OCO2 (configuration not stated)	-9.8	-9.8*	i	i	i
CCOC(=O)c1cc(CC)sc1NC(=O)COC	x	i	x	x	x
COc1ccccc1N1CCN(C2=Nc3cccc4cccc2c34)CC1	-9	-9*	-34%*	i	i	KCNQ2 inh confirm=+
N#CC1=C(N)N(c2ccccc2)C(c2ccco2)C1(C#N)C#N (configuration not stated)	x	i	x	x	x
O=C1CC(c2ccc(O)c(O)c2)Oc2cc(O)cc(O)c21 (configuration not stated)	0.26	i	x	x	x
Cc1cc(C)c2nc(SCC(=O)NCCC3=CCCCC3)cc(C)c2c1	0.21	i	x	x	x
CSc1nc(N)c(C(=O)Nc2ccc([N+](=O)[O-])cc2)s1	0.75	i	x	x	x
CC1=C(C(=O)NCc2ccc3c(c2)OCO3)C2(CCC(C)CC2)OC1=O (configuration not stated)	-9.4	-9.4*	i	i	i
SMILES	KCNQ2 enhance	KCNQ2 block	KCNQ2 block conf	KCNQ1 spec	CHO parental ctr	others
OCC1(CCc2ccccc2)CCCN(CCCc2ccccc2)C1 (configuration not stated)	-6.6	-6.6*	-36%*	-34%*	-26%*	KCNQ2 inh confirm=i
O=C(CSc1nc2ccccc2c(=O)n1NC(=O)c1ccccc1)c1ccc(Cl)cc1	-10	-10*	-30%*	i	i	KCNQ2 inh confirm=+
Cc1ccc(OCC(=O)N2CCN(c3nnc(-c4ccc(C)cc4)c4ccccc34)CC2)cc1	-7.7	-7.7*	-33%*	i	i	KCNQ2 inh confirm=+
CC(C)C(=O)NCC(c1ccc2c(c1)OCO2)N1CCOCC1 (configuration not stated)	0.01	i	x	x	x
Cc1cccc(NC(=O)CCc2ccc(S(=O)(=O)NC3CCCCC3)cc2)c1	0.36	i	x	x	x
O=C(CSc1nnc(-c2ccco2)o1)N1c2ccccc2CCc2ccccc21	x	i	x	x	x
O=S(=O)(c1cccc(COc2c(Cl)cccc2Cl)c1)N1CCOCC1	x	i	x	x	x
Cc1ccc(OCc2nc(C#N)c(N3CCN(Cc4ccccc4)CC3)o2)cc1	-7.8	-7.8*	i	i	i
C=CCSc1nc2sc3c(c2c(=O)n1-c1ccc(C)cc1)CCN(C)C3	x	i	x	x	x
CCOc1ccc2nc(SCC(=O)Nc3ccc(S(=O)(=O)N4CCCC4)cc3)c(C)cc2c1	-8.5	-8.5*	i	i	i
